The values below come from PubChem BioAssay AID1851 (National Center for Advancing Translational Sciences (NCATS), 2009).

Values joined by “and” are separate entries in the source; they are usually repeats but may differ in a detail not shown here. Equal entries are not always repeated. Among all 16,000 compounds or so, about 4,000 (25%) were called active. Another 26% or so got no clear call; they are omitted. The list is a sample of the results. Values without a mark were called inactive. The call rests on the fitted dose curve; in most records, active means well fitted curve in the direction sought with a large enough effect; inconclusive means small, poorly fitted or top-dose-only effect, or effect the other way; inactive means no such curve, though single readings can be large or run the other way.
On the % scale 0 is the no-effect control and ±100 the full control effect.

For the assay, the target named is Cytochrome P450 2C9 (Homo sapiens) (UniProt P11712). Nature of the assay: Cytochrome panel assay with activity outcomes. Conditions: recombinant CYP, pro-luciferin dealkylation, luminescence, p450-cyp2c9; series mostly up to 57.1 µM; activity, negative = inhibition: at the top concentration.
Chain of Cytochrome P450 2C9 (Homo sapiens) (P11712 whole entry, looked up): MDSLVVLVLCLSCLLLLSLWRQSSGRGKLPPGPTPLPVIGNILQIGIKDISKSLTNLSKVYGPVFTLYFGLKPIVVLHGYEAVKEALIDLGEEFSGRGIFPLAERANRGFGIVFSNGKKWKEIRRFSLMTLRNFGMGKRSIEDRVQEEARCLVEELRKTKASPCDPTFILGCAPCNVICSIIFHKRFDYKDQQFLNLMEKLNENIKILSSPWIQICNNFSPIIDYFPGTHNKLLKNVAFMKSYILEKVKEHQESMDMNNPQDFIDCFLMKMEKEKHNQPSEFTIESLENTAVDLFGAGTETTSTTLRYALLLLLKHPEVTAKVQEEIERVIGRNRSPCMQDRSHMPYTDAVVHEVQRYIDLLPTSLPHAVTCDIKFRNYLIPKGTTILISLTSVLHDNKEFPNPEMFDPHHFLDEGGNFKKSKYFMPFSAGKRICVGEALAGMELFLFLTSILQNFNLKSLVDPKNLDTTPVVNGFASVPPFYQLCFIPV
Turning to `N#Cc1cccc(-c2ccc3ncnc(N4CCNCC4)c3c2)c1`, the activity, negative = inhibition was 20.7% [at 2.29 µM].

With `N[C@@H](Cc1nn[nH]n1)C(=O)O`, the activity, negative = inhibition is -8.85% [at 11.4 µM].

On to `COc1cccc(NC(=O)C2c3cc(OC)c(OC)cc3C(=O)N(C)C2c2cccnc2)c1` (stereo unspecified), for which the “activity, negative = inhibition” value was -19.8%.

Regarding `CCCCN1C(=O)CCC(C(=O)O)C1c1ccccc1` (stereo unspecified), the “activity, negative = inhibition” value was 0.737%. Take `CC(/C=C/c1ccccc1)=N/NC(=O)CNC(=O)c1ccc2c(c1)OCO2`: the “activity, negative = inhibition” value was -26%.

Take `O=C(NCCNc1ccc([N+](=O)[O-])cc1)c1ccccc1Br`: the half-maximal activity concentration (AC50) was 14.1 µM (active).

On to `COc1ccc(CCN(C)CCC(=O)Nc2c(C)cc(C)cc2C)cc1OC`, for which the “activity, negative = inhibition” value was -24.7%.

`COc1ccc(-c2csc(N3C(=N)SCC3=O)n2)cc1`: the AC50 is 3.55 µM (active).

For the compound `COc1cc(NC(=O)c2cc(Cl)ccc2Cl)ccc1-c1cc2ccccc2oc1=O`, the half-maximal activity concentration (AC50) is 4.47 µM (active).

As for `C/C(=N\NC(N)=S)c1ccc[nH]1`, the activity, negative = inhibition was -7.98% [at 11.4 µM].

In the case of `CCC[C@H](Sc1nc(N)nc2nc[nH]c12)C(=O)O`, the activity, negative = inhibition is -1.85% [at 11.4 µM].

Turning to `Cc1c(Br)c([N+](=O)[O-])nn1CC(=O)NCc1cccs1`, the “activity, negative = inhibition” value is -30.1%.

On to `COc1cccc2c1C(=N)c1c(O)c3c(c(O)c1C2=O)C[C@](O)(C(C)=O)C[C@@H]3O[C@H]1C[C@H](N)[C@@H](O)[C@H](C)O1`, for which the activity, negative = inhibition was -16.6% [at 11.4 µM].

`Cc1nc2ccccc2nc1-c1ccc(N=[N+]([O-])c2ccc(-c3nc4ccccc4nc3C)cc2)cc1`: the activity, negative = inhibition is -2.63% [at 11.4 µM].

With `O=C1CC(c2ccccc2)Cc2nc(N3CCc4ccccc4C3)ncc21` (stereo unspecified), the half-maximal activity concentration (AC50) was 4.47 µM (active).

Turning to `COC(=O)[C@@H]1CC[C@H](C)[C@@H](c2ccc(C)cc2)N1C(=O)c1ccc(/C=N\OC[C@@H](O)[C@H]2O[C@H]3OC(C)(C)O[C@H]3[C@@H]2O)cc1`, the AC50 was 2.51 µM (active).

As to `c1ccc(SC(Sc2ccccc2)c2ccc3c(c2)OCO3)cc1`, the AC50 is 3.16 µM (active).

Regarding `O=C(Nc1cccc2cccnc12)[C@@H]1[C@@H](C(=O)O)[C@H]2CC[C@@H]1O2`, the activity, negative = inhibition is 7.28% [at 11.4 µM].

With `CCc1cc2c(nc1CC)CCN(CC/C(C)=N/O[C@@H](C)c1cc(-c3c(C)cc(C)cc3C)no1)C2`, the activity, negative = inhibition is 8.77% [at 11.4 µM].

In the case of `Cc1ccc(SCc2ccc(C(=O)NCc3ccncc3)cc2)cc1`, the concentration at half-maximal activity (AC50) is 0.0126 µM (active).

On to `Nc1nc(Cl)nc2c1ncn2[C@@H]1O[C@@H](COP(=O)(O)OP(=O)(O)OP(=O)(O)O)[C@@H](O)[C@H]1O`, for which the “activity, negative = inhibition” value is 18.3%.

With `COc1ccc(S(=O)(=O)n2ccc(-c3cnc(-c4ccccc4)s3)n2)cc1`, the AC50 is 1.78 µM (active).

Consider `CC(C)(SCc1ccccc1)[C@H](N)C(=O)O`, for which the activity, negative = inhibition was -5.67% [at 11.4 µM].

Take `O=C(Nc1nnc(C2CC2)s1)c1ccncc1`: the AC50 is 8.91 µM (active).

In the case of `CC(Oc1ccc(-c2ccccc2)c(F)c1)c1ccn(S(=O)(=O)c2ccc(Cl)cc2)n1` (stereo unspecified), the AC50 was 7.08 µM (active).

Consider `O=C1C[C@@H](O)[C@@H](O)[C@H]2[C@@H]3C(=O)N(Cc4ccc5c(c4)OCO5)C(=O)[C@@H]3CC[C@H]12`, for which the activity, negative = inhibition is -7.97% [at 11.4 µM] and -24% [at 11.4 µM].

For `CN(C)C(=O)c1ccc(-c2cc(N(C)Cc3ccco3)ncn2)cc1`, the “activity, negative = inhibition” value is 0.869% [at 2.29 µM].

As for `O=C(c1ccncc1)N1CCC2(CC1)CN(c1ccc(-c3ccccc3)cc1)C2`, the “activity, negative = inhibition” value is -20.9%.

As to `Cc1ccc(S(=O)(=O)CC#CCOC(=O)c2ccc([N+](=O)[O-])cc2)cc1`, the AC50 was 5.62 µM (active).

Consider `O=C(O)CC/C=C\C[C@@H]1CO[C@H](c2ccccc2Cl)O[C@@H]1c1ccccc1O`, for which the “activity, negative = inhibition” value was -16.7%.

Turning to `CO[C@@H]1/C=C\CC(=O)N[C@@H](C)C(=O)OC[C@@H](OC)[C@H](C)CCCC(=O)OC[C@H]1C`, the activity, negative = inhibition was -25.9% [at 11.4 µM].

Usually AC50 stands for the concentration at which the activity in the assay is half-maximal.

With `Cc1ncsc1C(=O)N1N=C2/C(=C/c3ccccc3)CCCC2C1c1ccccc1` (stereo unspecified), the AC50 was 2.82 µM (active).

Take `O=C(CCN1C(=O)S/C(=C\c2ccccc2)C1=O)Nc1ccc(S(=O)(=O)Nc2nccs2)cc1`: the AC50 was 1.58 µM (active).

Regarding `CN(C)c1nc(-c2ccoc2)nc2ccccc12`, the activity, negative = inhibition was 21.3% [at 2.29 µM].

Take `COCC(=O)Nc1c(I)c(C(=O)NC[C@@H](O)CO)c(I)c(C(=O)N(C)C[C@@H](O)CO)c1I`: the activity, negative = inhibition was -13.9% [at 25.6 µM].

As for `CN(C)c1ncc2nc(CCc3ccccc3)c(=O)n(C3CC3)c2n1`, the AC50 is 12.6 µM (active).

In the case of `O=C(O)c1ccccc1N/N=C\c1ccnc2ccccc12`, the “activity, negative = inhibition” value is -98.6%.

Regarding `COCC(=O)N1CCC2(CC1)CCN(c1ccccn1)CC2`, the “activity, negative = inhibition” value is -6.99%.

Turning to `CC(=O)c1cc2c(cc1NC(=O)CCCC(=O)O)OCO2`, the “activity, negative = inhibition” value is 0.864%.

Turning to `c1ccc(C2CCC(N3CCC(N4CCCCC4)CC3)CC2)cc1` (stereo unspecified), the “activity, negative = inhibition” value was -7.45%.

Turning to `O=C(c1csnn1)N1CCC2(CCCN(Cc3ccccc3)C2)CC1`, the “activity, negative = inhibition” value was -6.31%.

As for `CN1CCN(c2ncc3nc(-c4ccc(F)cc4)c(=O)n(C4CC4)c3n2)CC1`, the half-maximal activity concentration (AC50) is 12.6 µM (active).

As to `COc1ccc(N2C(=O)CSC2c2cccc(F)c2)c(OC)c1` (stereo unspecified), the “activity, negative = inhibition” value was -4.17%.

In the case of `Cc1cc(C(F)F)n2nc(C(=O)Nc3cccnc3Cl)nc2n1`, the “activity, negative = inhibition” value was -21.3%.

As for `CCOc1cc(/C=N/NC(=O)CN2CCCCC2)ccc1OCc1ccccc1`, the “activity, negative = inhibition” value is -40.6%.

For `Cc1cc2cc(C)c3nnc(SCC(=O)NCc4ccc5c(c4)OCO5)n3c2cc1C`, the “activity, negative = inhibition” value is -80.6%.

As to `CO[C@@H]1COC(=O)[C@H]2CCCN2C(=O)C/C=C\[C@@H](C)[C@H](OC)COC(=O)[C@H]2CCCN2C(=O)C/C=C\[C@H]1C`, the “activity, negative = inhibition” value is -0.816% [at 11.4 µM].

As for `O=c1cc(-c2ccccc2)[nH]n1-c1ccc([N+](=O)[O-])cc1`, the AC50 was 10 µM (active).

For `C[C@@H]1CC[C@H]2C(=O)N3[C@@H](CC[C@@H](C)[C@@H]3c3ccc(Br)cc3)C(=O)N2[C@@H]1c1ccc(Br)cc1`, the AC50 was 3.98 µM (active).

`C1=C(CN2CCOCC2)COc2c1cccc2OC[C@@H]1CNCCO1`: the “activity, negative = inhibition” value was 13.9%.

Take `CCOC(=O)C1=C(O)C(=O)N(Cc2ccccc2)C1`: the AC50 was 3.98 µM (active).

As to `COc1ccccc1CN1CCCC2(CCN(C(=O)c3cnccn3)CC2)C1`, the “activity, negative = inhibition” value was 13.5%.

Consider `Nc1nc2c(c(=O)[nH]1)N(C=O)[C@H](CNc1ccc(C(=O)N[C@@H](CCC(=O)O)C(=O)O)cc1)CN2`, for which the activity, negative = inhibition is 5.94% [at 25.6 µM].

Turning to `N[C@@H](Cc1ccccc1)C(=O)O`, the “activity, negative = inhibition” value was 13.9% [at 11.4 µM].

`O=C(COc1ccccc1Cl)Nc1cc(Cl)ccc1Oc1ccccc1`: the AC50 is 2.51 µM (active).

Turning to `CCN1C(=O)[C@H]2[C@H]3[C@H](O)[C@H](O)C/C(=N/O[C@@H]4O[C@@H](COC(C)=O)[C@@H](OC(C)=O)[C@@H](OC(C)=O)[C@H]4OC(C)=O)[C@H]3CC[C@@H]2C1=O`, the “activity, negative = inhibition” value was 23.1% [at 11.4 µM].

Consider `N#Cc1ccc(OC(=O)c2ccc(N=C(N)N)cc2)cc1`, for which the activity, negative = inhibition was 12.7% [at 11.4 µM].

Consider `CO/N=C\c1ccc(C(=O)N2[C@H](c3ccc(C)cc3)[C@@H](C)CC[C@H]2C(=O)OC)cc1`, for which the AC50 was 2.51 µM (active).

With `COCCn1c(=O)c(-c2cn(C)c3ccccc23)nc2cnc(Oc3cccc(Cl)c3)nc21`, the “activity, negative = inhibition” value was -20.2%.

On to `Cc1[nH]c2ccccc2c1CCNC(=O)c1ccc2c(c1[N+](=O)[O-])C(=O)c1ccccc1C2=O`, for which the “activity, negative = inhibition” value is -4.48%.

For `CC(C)=CCc1c2c(c3occ(-c4ccc(O)c(O)c4)c(=O)c3c1O)C=CC(C)(C)O2`, the AC50 is 3.16 µM (active).

Consider `Cc1cc(NC(=O)CCCC(=O)OCC(F)(F)C(F)F)cc(C)c1C(=O)O`, for which the “activity, negative = inhibition” value was -17.2%.

With `COc1ccc(-c2ccc3c(n2)CCCN3C[C@H](O)CN2CCCc3nc(C)c(C)cc32)cc1`, the AC50 is 3.98 µM (active).

For the compound `NCCCCC(=O)O`, the “activity, negative = inhibition” value is -13.6%.

Consider `Cc1c(Cl)c([N+](=O)[O-])nn1Cc1ccc(C(=O)N/N=C\c2cc(Cl)ccc2O)o1`, for which the AC50 was 3.98 µM (active).

Take `Cc1cc(NC(=O)COc2ccc(Cl)cc2Cl)n(-c2ccccc2)n1`: the AC50 was 2.51 µM (active).

On to `O=C(CSC1=NCCN1)Nc1ccccc1`, for which the “activity, negative = inhibition” value was 2.48% [at 11.4 µM].

With `Fc1cccc(CSc2ncnc3c2ncn3[C@H]2CCCS2)c1`, the activity, negative = inhibition is 9.41% [at 11.4 µM].

As to `Cc1ccc(COc2ccc(Br)cc2/C=N/O)cc1`, the AC50 was 2.82 µM (active).

In the case of `N#Cc1cccc(-c2nccc(-n3ccnc3)n2)c1`, the activity, negative = inhibition was 5.77% [at 2.29 µM].

For the compound `O=C(Cn1cc(C(=O)c2ccco2)c2ccccc21)NCc1ccco1`, the half-maximal activity concentration (AC50) was 14.1 µM (active).

Consider `C1COC(NC(C2CC2)C2CC2)=N1`, for which the “activity, negative = inhibition” value was -5.58%.

Take `CC1CCN(CC[C@@H]2CCCN2S(=O)(=O)c2cccc(O)c2)CC1`: the “activity, negative = inhibition” value is -6.49%.

For `C=CCNC(=O)c1csc(-c2ccccc2)n1`, the AC50 is 15.8 µM (active).

For `O=C(/C=C/c1ccc(Cl)cc1)Nc1ccc(N2CCCCC2)cc1`, the “activity, negative = inhibition” value is -9.43%.

In the case of `O=C(O)[C@@H]1CS[C@@]2(CCCN(Cc3ccccc3)C2)N1`, the activity, negative = inhibition was 15.9% [at 11.4 µM].

Take `COc1ccccc1NC(=O)Cn1cncc1-c1ccc([N+](=O)[O-])cc1`: the “activity, negative = inhibition” value is -12.7%.

For `CC(C)(CO)Cc1cc(C(C)(C)C)c(O)c(C(C)(C)C)c1`, the “activity, negative = inhibition” value was -29%.

Take `CCC1(C)Cc2c(sc3nnn(CC(=O)Nc4cccc5ccccc45)c(=O)c23)CO1` (stereo unspecified): the AC50 is 7.94 µM (active).

As to `CNC[C@@H](SC)c1ccc(O)c(O)c1`, the activity, negative = inhibition is 0.961% [at 11.4 µM].

For `CC(=O)[C@@]1(O)Cc2c(O)c3c(c(O)c2[C@H](O[C@H]2C[C@H](N)[C@H](O)[C@H](C)O2)C1)C(=O)c1ccccc1C3=O`, the “activity, negative = inhibition” value is -4.2%.
